Screening results from PubChem BioAssay.
TDP1 inh: TDP1 (human) enzyme inhibition; recombinant TDP1, AlphaScreen DNA substrate cleavage; Potency, µM (highest dose often 130 µM), without a hit: at the highest dose activity change, negative = inhibition, actives largely listed as inhibitors; 350,000 compounds, 0.28% hits; AID 485290; also: potency is read from the fitted curve at half-maximal effect; nearly all actives have a fitted effect of over 40% in size
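Recombinant E. coli-expressed Tdp1 (1 nM) preincubated with compound 15 min at RT, then 5'-biotin/3'-phosphotyrosine-FITC DNA substrate (15 nM) added for 5 min. AlphaScreen beads (10 ug/ml) added, 10 min RT; tyrosine-FITC cleavage read as signal loss.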
CtBP-E1A inh: CtBP/E1A binding inhibition. activity change, % (concentration not given with the values). AlphaScreen GST-E1A/His-CtBP binding, 1536-well; active compounds read low. AID 651724. 340,000 compounds, 0.49% hits; in the data active = activity change below about -65%; inconclusive = mostly about -30% to -63%
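AlphaScreen with 125 nM GST-E1A and 125 nM His-CtBP (5X stocks) in Tris pH 8.0, 300 mM NaCl, BSA, Tween 20, TCEP. Compounds preincubated 2 h at 37 deg C, then glutathione donor/nickel acceptor beads added for 1 h at 37 deg C in dark.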
DT40 TDP1 CPT: growth inhibition of DT40 Tdp1-/-;hTDP1 cells with camptothecin (screen for TDP1 inhibitors). chicken DT40 Tdp1-/-;hTDP1 cells + 20 nM CPT, ATP luminescence, 48 h. Potency, µM (series often up to 46.2 µM), without a hit: at the highest dose activity change, negative = growth inhibition, actives largely listed as inhibitors. 420,000 compounds, 12% hits; also: potency is read from the fitted curve at half-maximal effect; nearly all actives have a fitted effect of over 55% in size
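Cell growth measured by CellTiter-Glo luminescence after a minimum 48 h, 37 C compound exposure with 20 nM CPT in Tdp1-knockout DT40 cells stably expressing hTDP1, seeded 400/well; qHTS titration format.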
DT40 TDP1 no CPT: qHTS for Inhibitors of human tyrosyl-DNA phosphodiesterase 1 (TDP1): qHTS in cells in absence of CPT; DT40 Tdp1-/- hTDP1 cells, no CPT, ATP luminescence, 48 h; Potency, µM (top dose mostly 46.2 µM), for inactives: at the highest dose activity change, negative = growth inhibition, hits mostly inhibitors; 420,000 compounds, 15% hits; also: potency is read from the fitted curve at half-maximal effect; nearly all actives have a fitted effect of over 55% in size
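Stably hTDP1-transfected Tdp1-null chicken DT40 cells were treated with library compounds minus camptothecin and grown for at least 48 hr at 37 °C, after which cellular ATP was quantified by luminescence.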
Six1-Eya2 blk: inhibitors of human Six1/Eya2 interaction. Q15475+O00167. AlphaScreen GST-Six1/His-Eya2 binding, biochemical; active compounds read low. activity change, % (no concentration beside the values). 360,000 compounds, 0.56% hits; in the data active = activity change below about -65%; inconclusive = mostly about -30% to -63%
Target sequence (O00167 whole entry, looked up): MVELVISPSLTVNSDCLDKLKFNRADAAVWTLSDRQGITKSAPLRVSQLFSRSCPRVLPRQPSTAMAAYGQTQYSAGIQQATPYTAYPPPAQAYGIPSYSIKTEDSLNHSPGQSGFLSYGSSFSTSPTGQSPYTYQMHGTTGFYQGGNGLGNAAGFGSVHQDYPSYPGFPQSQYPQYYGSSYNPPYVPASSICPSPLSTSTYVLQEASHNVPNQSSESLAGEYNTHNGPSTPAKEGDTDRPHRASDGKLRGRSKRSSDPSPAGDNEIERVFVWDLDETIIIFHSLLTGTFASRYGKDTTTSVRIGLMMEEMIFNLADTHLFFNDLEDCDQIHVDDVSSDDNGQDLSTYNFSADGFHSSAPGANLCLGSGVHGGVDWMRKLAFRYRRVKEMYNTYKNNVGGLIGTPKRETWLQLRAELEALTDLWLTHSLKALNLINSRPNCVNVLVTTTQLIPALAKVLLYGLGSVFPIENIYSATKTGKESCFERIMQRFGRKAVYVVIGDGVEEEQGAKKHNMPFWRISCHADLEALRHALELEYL
Target sequence (Q15475 whole entry, looked up): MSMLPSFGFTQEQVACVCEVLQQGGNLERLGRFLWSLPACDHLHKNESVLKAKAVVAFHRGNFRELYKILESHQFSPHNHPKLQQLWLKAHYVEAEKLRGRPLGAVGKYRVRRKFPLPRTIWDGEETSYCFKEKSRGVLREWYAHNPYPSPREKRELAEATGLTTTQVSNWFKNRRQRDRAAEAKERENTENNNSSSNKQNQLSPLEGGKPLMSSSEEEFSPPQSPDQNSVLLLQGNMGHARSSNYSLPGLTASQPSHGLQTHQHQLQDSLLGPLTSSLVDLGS
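GST-Six1 + His-Eya2 (5X stock: 250/500 nM); Tris pH 8.0, 300 mM NaCl, 0.05% BSA, 0.02% Tween 20; GSH donor/Ni acceptor beads; 1 h 37 °C dark; AlphaScreen readout.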
IL-1B inflam inh: inflammasome signaling inhibition, IL-1 beta readout. THP-1 LPS/ATP IL-1B secretion, AlphaLISA, 16 h; active compounds read low. AID 743279. 360,000 compounds, 4.7% hits. activity change, % at 57.5 µM; in the data active = activity change below about -50%; inconclusive = mostly about -30% to -49%
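Secreted IL-1B measured by AlphaLISA bead assay after 16 h compound exposure of THP-1 cells; compounds (final up to 57.5 uM) added 1 h before LPS (250 ng/mL) and ATP (1.25 mM) stimulation; lower signal means less secretion.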
* = called active by the depositor; u = inconclusive; x = no result given; ! = not active in a repeat; [ ] = dose if it differs, or a comment. The list is not random: actives were taken first. Their share in the collection is about 18%. Unless noted, calls follow the shape of the dose curve; as a rule, active = well fitted curve in the direction sought with a large enough effect; inconclusive = small, poorly fitted or top-dose-only effect, or another doubt; inactive = no such curve, though single readings can be large; an effect the other way counts as inactive or inconclusive. % is scaled to controls: 0 for no effect and ±100 for the full control effect.

SMILES	TDP1 inh	CtBP-E1A inh	DT40 TDP1 CPT	DT40 TDP1 no CPT	Six1-Eya2 blk	IL-1B inflam inh
S=C1NC2=C(CCCC2=C2SCCS2)C(c2ccccc2)N1 (stereo not drawn)	6%	19	-16%	16µM*	21	-84*
Cc1ccc2nc(Cl)c(C3CC(c4cccs4)=NN3C(=O)CCCC(=O)O)cc2c1 (stereo not drawn)	3%	7	-19%	8.2µM*	1	29
C=C1C(=C/C=C2\CCC[C@]3(C)[C@@H]([C@H](C)CCCC(C)C)CC[C@@H]23)C[C@@H](O)C[C@@H]1O	x	x	u	11µM*	x	x
CCN(CC)CCC(=O)Nc1cccc2c1C(=O)c1ccccc1C2=O	8%	-28	12µM*	10µM*	-27	x
COc1cc(-c2cc(=O)c3c(O)c(OC)c(OC)cc3o2)cc(OC)c1O	x	u	16µM*	u	u	-19
O=C(Nc1cccc2c1CCCC2)c1cc(C2CCCCN2S(=O)(=O)c2cccs2)on1 (stereo not drawn)	x	-19	16µM*	23µM*	4	20
Cc1oc2ccc(OCc3ccccc3Cl)cc2c1C(=O)O	x	-9	-2%	13%	-11	0
COC(=O)C1=C(C)N(Cc2ccccc2)[C@]23O[C@](C(=O)OC)(C(=O)N2C1c1ccccc1)C1C(=O)N(c2ccccc2)C(=O)C13 (stereo partly drawn)	5%[21 µM]	x	x	x	x	x
COc1ccccc1NC(=O)CSc1ncc(CO)n1Cc1ccc(F)cc1	4%	-2	u	u	0	-8
Cc1ccc(OCC(=O)N2N=C(c3cccnc3)CC2(O)C(F)(F)F)cc1C (stereo not drawn)	-1%	0	16µM*	u	11	-6
Cc1ccc(CN2CCN(Cc3cn(C(C)C)c4ccccc34)CC2CCO)o1 (stereo not drawn)	8%	-3	u	-25%	-5	u
O=[N+]([O-])c1ccc(C(O)CN2CCN(C/C=C/c3ccccc3)CC2)cc1 (stereo not drawn)	x	-4	u	29µM*	9	u
COC(=O)c1cc(C)nc2c1C(=O)C(=O)C=C2N1CCOCC1	-4%	-68*	3.3µM*	1µM*	-67*	-100*
O=C(Nc1ccc(-c2nc3cc(NC(=O)c4cccs4)ccc3o2)cc1)c1cccs1	4%	6	11µM*	13µM*	1	4
Cc1cccc(NC(=O)CN2C(=O)CC(c3ccccc3)Sc3ccccc32)c1 (stereo not drawn)	1%	x	x	x	x	x
C=CC[C@@H]1/C=C(\C)C[C@H](C)C[C@H](OC)[C@H]2O[C@@](O)(C(=O)C(=O)N3CCCC[C@H]3C(=O)O[C@H](/C(C)=C/[C@@H]3CC[C@@H](O)[C@H](OC)C3)[C@H](C)[C@@H](O)CC1=O)[C@H](C)C[C@@H]2OC	7%	x	3.3µM*	3µM*	x	x
Cc1nnc(NC(=O)c2ccc(S(=O)(=O)N3CCCCCC3)cc2)o1	6%	-23	-23%	u	-26	-4
O=C1c2ccccc2C(=O)N1/N=C/c1ccc(O)c(O)c1O	u	u	4.1µM*	u	u	-1
CN(C)CCCN1c2ccccc2Sc2ccccc21	11%	-20	16µM*	18µM*!	-16	u
CCCCn1c(=NC(=O)c2cc3ccccc3o2)c(C(=O)OCC)cc2c(=O)n3ccccc3nc21	6%	x	-19%	-1%	x	x
CC(C)(C)N=C1NN=C(c2cc3ccccc3o2)CS1	8%	2	u	23µM*	-20	-20
CCc1ccc(-c2nn(CC(=O)NC3CCCC3)c3c2cnc2ccc(F)cc23)cc1	5%	x	-22%	-15%	x	x
